High-throughput results as filed in PubChem.
TrxR1 substrate: substrates of rat thioredoxin reductase 1; Potency, µM (series often up to 114 µM), for inactives: top-dose activity change, negative = substrate turnover; hit rate 0.01% among 390,000; AID 588456; purified TrxR1 substrate turnover, NADPH consumption readout; further: potency means the concentration at half of the fitted maximal effect; nearly all actives have a fitted effect of over 50% in size
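Rat TrxR1, dispensed at 90 nM, was prereduced with 400 uM NADPH (final) for 5 min at ~22 deg C, then incubated with compound 15 min before 400 uM selenite. A first-read NADPH fluorescence drop versus no-compound background flagged substrates.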
PKM2 act: increases activity of human pyruvate kinase M2; hit rate 0.34% among 260,000; purified PKM2, Kinase-Glo ATP luminescence, activation; response scale: 0% is enzyme alone, no compound; P14618; Potency, µM (doses to about 57.5 µM), inactives show at the highest dose activation, actives largely listed as activators; further: potency means the concentration at half of the fitted maximal effect; nearly all actives have a fitted effect of over 55% in size
Target sequence (P14618 whole entry, looked up): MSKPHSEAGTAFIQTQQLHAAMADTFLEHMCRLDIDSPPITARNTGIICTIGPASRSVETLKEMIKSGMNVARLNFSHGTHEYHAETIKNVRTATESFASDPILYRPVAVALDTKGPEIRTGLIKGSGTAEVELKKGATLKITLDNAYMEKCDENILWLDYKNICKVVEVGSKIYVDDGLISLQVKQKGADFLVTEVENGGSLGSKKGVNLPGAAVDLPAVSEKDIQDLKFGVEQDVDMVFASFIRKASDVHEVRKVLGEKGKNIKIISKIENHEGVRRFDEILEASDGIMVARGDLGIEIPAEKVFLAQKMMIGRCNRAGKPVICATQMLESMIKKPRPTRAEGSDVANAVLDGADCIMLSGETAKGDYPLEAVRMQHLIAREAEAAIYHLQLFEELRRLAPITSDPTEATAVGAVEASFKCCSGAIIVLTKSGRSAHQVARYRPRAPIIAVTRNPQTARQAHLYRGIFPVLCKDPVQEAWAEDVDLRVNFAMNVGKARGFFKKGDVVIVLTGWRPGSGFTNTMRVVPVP
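hPK-M2, >95% pure; 0.1 mM ADP / 0.5 mM PEP final; imidazole pH7.2 buffer w/ 7 mM MgCl2, 50 mM KCl; 1 h RT; Kinase-Glo lum. Intermediate enzyme activity for dual inhibitor/activator qHTS.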
LDHA inh: LDHA (human) enzyme inhibition | purified LDHA, NADH/diaphorase-resazurin fluorescence; active compounds read low | activity change, % (values are at about 110 or 230 µM) | hit rate 0.15% among 480,000; in the data active means activity change below about -30%; inconclusive means mostly about -25% to -30%;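 further: plate controls were DMSO wells for no effect and wells without enzyme for full effect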
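Enzyme activity of human lactate dehydrogenase 5 (2 nM; 0.06 mM NADH, 0.2 mM pyruvate, 5 min, RT) is measured via a resazurin/diaphorase fluorescence readout of residual NADH.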
mIDH1 inhibitor: blocks human mutant IDH1 R132H enzyme. IDH1-R132H enzyme, NADPH consumption, diaphorase/resazurin fluorescence. Potency, µM (doses to about 76.6 µM), without a hit: at the highest dose activity change, negative = inhibition, usual class: inhibitors. hit rate 0.093% among 390,000; further: potency means the concentration at half of the fitted maximal effect; nearly all actives have a fitted effect of over 65% in size
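IDH1-R132H (0.5 ug/mL dispensed) in pH 7.5 Tris buffer was preincubated 30 min with compound, then given a substrate mix of 0.016 mM NADPH and 2 mM alpha-KG for 80 min at room temperature; remaining NADPH was read by diaphorase/resazurin fluorescence.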
rTrxR1 inhibitor: rat TrxR1 inhibition; O89049; recombinant rTrxR1, NADPH fluorescence consumption, selenite substrate; Potency, µM (top dose mostly 114 µM), inactives show at the highest dose activity change, negative = inhibition, most hits filed as inhibitors; hit rate 1% among 390,000; further: potency means the concentration at half of the fitted maximal effect; nearly all actives have a fitted effect of over 65% in size
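Rat TrxR1 (90 nM in the dispensed reagent) was pre-reduced with 400 uM NADPH for 5 min at room temperature, then incubated with compound for 15 min. After 400 uM selenite was added, NADPH fluorescence (Ex 340/Em 450 nm) was followed for 8 min.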
GLS inh: glutaminase GLS (human) inhibition | O94925 | GLS enzymatic activity, qHTS titration | Potency, µM (highest dose often 45.5 µM), for the others: at the highest dose activity change, negative = inhibition, most hits filed as inhibitors | hit rate 0.21% among 410,000; further: potency means the concentration at half of the fitted maximal effect
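Assay buffer: 45 mM KH2PO4 pH 8.2, 0.02% Tween-20. hKGA acts on L-glutamine (1 mM solution added); product glutamate is reported by an oxidase/peroxidase Amplex Red coupling, with fluorescence taken at baseline and 30 min.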
* marks the source's active call; other numbers are inactive results; ? = inconclusive; · = not tested or not shown; ! = not confirmed by another sample; [ ] = remark or other dose. Sampled rows, rich in hits. Any-hit rate of the full collection: about 1.4%. Unless noted, the call rests on the fitted dose curve; in most records, active means well fitted curve in the direction sought with a large enough effect; inconclusive means small, poorly fitted or top-dose-only effect, or another doubt; inactive means no such curve, though single readings can be large; an effect the other way counts as inactive or inconclusive. Unless noted, on the % scale 0 is the no-effect control and ±100 the full control effect.

SMILES | TrxR1 substrate | PKM2 act | LDHA inh | mIDH1 inhibitor | rTrxR1 inhibitor | GLS inh
CC(Cc1ccco1)NCc1cc2ccccc2o1 (stereo not drawn) | · | · | 10 | · | · | ·
Cc1[nH]c2ccccc2c1/C=C/[N+](=O)[O-] | · | · | 12 | · | · | ·
Cc1ccc(CN2CCN(Cc3ccccc3F)CC2)cc1 | 0% | -7% | -35* | -8% | 5% | 3%
CC1=NN(c2ccccc2)C(=O)/C1=C/c1c(O)[nH]c(=O)[nH]c1=O | -10%[57.1 µM] | 1% | -8 | 1% | -12%[57.1 µM] | ?
C[N+](C)(C)CC1CC1 | · | · | 5 | · | · | ·
CSc1ncc(/C=C2/C(=O)NC(=O)N(c3ccc(Cl)cc3)C2=O)cn1 | 0%[57.1 µM] | -1% | -1 | 0% | 6.3µM* | 1%
CCN(CC)c1ccc(/C=C2\C(=O)NC(=O)N(Cc3ccco3)C2=O)cc1 | -8% | 10% | -7 | -2% | 28µM* | 18%
CN1C(=O)N(C)C(=O)C2(Sc3ccccc3C2=O)C1=O | 3% | 1% | -1 | 6% | 28µM* | 11%
C=CC[C@@H](CC/C=C/C=C/CC/C=C\[C@@H]1CSC([C@@H]2C[C@@H]2C)=N1)OC | 0% | · | 4 | -8% | 50µM* | -8%
O=C1NC(=O)C(=Cc2ccccc2Oc2ccc(F)cc2)C(=O)N1 | -4%[57.1 µM] | 0% | -40* | 2% | 13µM* | -11%
CCOc1ccc(N2C(=O)NC(=O)/C(=C\c3ccccc3[N+](=O)[O-])C2=O)cc1 | 1% | 8% | -53* | 2% | 8.9µM* | 13%
CC(C)N1CCN(Cc2c[nH]c3ccccc23)CC1 | · | · | -1 | · | · | ·
Cc1ccc(N2C(=O)NC(=O)/C(=C/c3cnn(-c4ccc(C)cc4)c3)C2=O)cc1 | -2% | 23% | -3 | 1% | ? | -14%
CN1CCC(O)(c2ccc(Cl)cc2)C(C(=O)c2ccc(Cl)cc2)C1 (stereo not drawn) | 4% | -3% | -7 | -12% | 0.11µM* | 15%
COC(=O)C1=C(C(=O)OC)C2OC1c1cc3ccccc3cc12 | 1% | · | -8 | 6% | 2.5µM* | 13%
CCC(C)N1C(=O)/C(=C/c2ccc3c(c2)CCN3CCCCl)C(=O)NC1=S (stereo not drawn) | 0% | -2% | 0 | -1% | 13µM* | ?
CSc1nc(N)c(N=Nc2ccc([As](=O)(O)O)cc2)c(=O)[nH]1 | 6%[57.1 µM] | -5% | -3 | 0% | 4µM* | -1%
CC1=NN(c2ccccc2)C(=O)C1/C=C1/C(=O)NC(=O)N(c2cccc(C)c2)C1=O (stereo not drawn) | · | -3% | · | · | · | ·
COC(=O)C12CCC(CC1c1ccccc1)OC2=O (stereo not drawn) | · | · | 1 | · | · | ·
Cc1cc(C)c(NC(=O)c2cn(Cc3ccccc3)nn2)c(C)c1 | · | · | 8 | · | · | ·
O=C(O)c1cccc2c1NC(c1cccc([N+](=O)[O-])c1)C1CC(Sc3ccccc3[N+](=O)[O-])C(Cl)C21 (stereo not drawn) | -6%[57.1 µM] | 1% | 3 | 29µM* | -10%[57.1 µM] | 5%
O=[N+]([O-])c1ccc(Sc2nc3ccccc3o2)c([N+](=O)[O-])c1 | 4% | 0% | 3 | -2% | 0.63µM* | -11%
C[N+](C)(C)Cc1cccs1 | · | · | 0 | · | · | ·
Cc1ccc(C)c(NC(=O)c2cn(Cc3ccccc3)nn2)c1 | · | · | 7 | · | · | ·
COc1ccc(-c2c(C#N)c(N)nc3c2c(=O)nc2sccn23)cc1OC | · | · | 10 | · | · | ·
SMILES | TrxR1 substrate | PKM2 act | LDHA inh | mIDH1 inhibitor | rTrxR1 inhibitor | GLS inh
CN1C(=O)C(=Cc2ccccc2Oc2ccc(Cl)c(F)c2)C(=O)N(C)C1=O | -6% | 0% | -13 | -9% | 11µM* | -15%
Cc1ccc(N2CC(C(=O)OCC(=O)Nc3ccc(C#N)c(Cl)c3)CC2=O)cc1 (stereo not drawn) | · | · | -4 | · | · | ·
Cc1cc(O)c2c(C)c(CC(=O)N3CCN(C)CC3)c(=O)oc2c1 | · | · | 8 | · | · | ·
CCOc1ccc(CNCCc2c[nH]c3ccccc23)cc1OC | · | · | 6 | · | · | ·
O=C1NC(=O)N(c2ccccc2)C(=O)/C1=C\c1ccc([N+](=O)[O-])s1 | -19% | 28% | 37 | 0% | 56µM* | ?
O=[N+]([O-])c1ccc(N2CC2)c([N+](=O)[O-])c1 | -14% | · | -8 | -6% | 1% | -13%
CC(=O)N1CCCSC1=Nc1ccccc1 | 5%[57.1 µM] | 0% | -6 | 2% | 14%[57.1 µM] | 2%
CCOc1ccc(N2C(=O)NC(=O)/C(=C/c3cnc(SC)nc3)C2=O)cc1 | -3%[57.1 µM] | -4% | -4 | 5% | 4µM* | 16%
CN(C)CCCN1CCC(=O)C2CCCCC21 (stereo not drawn) | · | · | 14 | · | · | ·
c1ccc(CN2Cc3ccccc3-n3nncc3C2)cc1 | · | · | -12 | 4% | · | 8%
COc1ccc(N2C(=O)/C(=C/c3ccc(OC)c(OC)c3)C(=O)NC2=S)cc1 | 0% | 2% | 2 | -7% | 13µM* | -20%
NC(=O)C1CCN(C(=O)c2cn(Cc3ccccc3)c3ccccc23)CC1 | · | · | -15 | · | · | ·
Cc1ccc(CN2CCN(Cc3ccc(F)cc3)CC2)cc1 | · | · | 9 | · | · | ·
N#Cc1ccc(NC(=O)CCC2CCCC2)cc1Cl | · | · | -1 | · | · | ·
Cc1cccc(N2C(=O)NC(=O)/C(=C/c3cc4c(cc3[N+](=O)[O-])OCO4)C2=O)c1 | 9%[57.1 µM] | 11% | 26 | -5% | 7.1µM* | -41%
COC(=O)COc1ccc(/C=C2\C(=O)NC(=S)N(c3ccc(C)cc3)C2=O)cc1OC | 0% | · | -3 | 18% | 4µM* | -17%
CNCCc1c[nH]c2ccccc12 | 5% | 0% | -9 | -8% | 56µM* | 58%
COc1cc(/C=C2\C(=O)NC(=O)N(c3ccccc3)C2=O)cc(OC)c1OC | 12%[57.1 µM] | -2% | -7 | 6% | ? | 0%
O=C(O)Cn1cc(/C=C2\C(=O)NC(=O)N(Cc3ccco3)C2=O)c2ccccc21 | -22% | 19% | 3 | 8% | 32µM* | ?
Cc1ccc(-n2nc(C)c3c2NC(=O)CSC3c2ccsc2)cc1 (stereo not drawn) | · | · | 6 | · | · | ·
S=P(Nn1cnnc1)(c1ccc(Br)cc1)c1ccc(Br)cc1 | 4%[57.1 µM] | 28µM* | 1 | -2% | 24%[57.1 µM] | ?
